# From ChEMBL document CHEMBL1961873, “Compounds: GSK PKIS; Assays: Nanosyn kinase panel” (2012)
# Molecular target: Dual specificity tyrosine-phosphorylation-regulated kinase 1B (Homo sapiens) (UniProt Q9Y463)
# Conditions: at 0.1 µM
# Chain of Dual specificity tyrosine-phosphorylation-regulated kinase 1B (Homo sapiens) (Q9Y463 whole entry, looked up): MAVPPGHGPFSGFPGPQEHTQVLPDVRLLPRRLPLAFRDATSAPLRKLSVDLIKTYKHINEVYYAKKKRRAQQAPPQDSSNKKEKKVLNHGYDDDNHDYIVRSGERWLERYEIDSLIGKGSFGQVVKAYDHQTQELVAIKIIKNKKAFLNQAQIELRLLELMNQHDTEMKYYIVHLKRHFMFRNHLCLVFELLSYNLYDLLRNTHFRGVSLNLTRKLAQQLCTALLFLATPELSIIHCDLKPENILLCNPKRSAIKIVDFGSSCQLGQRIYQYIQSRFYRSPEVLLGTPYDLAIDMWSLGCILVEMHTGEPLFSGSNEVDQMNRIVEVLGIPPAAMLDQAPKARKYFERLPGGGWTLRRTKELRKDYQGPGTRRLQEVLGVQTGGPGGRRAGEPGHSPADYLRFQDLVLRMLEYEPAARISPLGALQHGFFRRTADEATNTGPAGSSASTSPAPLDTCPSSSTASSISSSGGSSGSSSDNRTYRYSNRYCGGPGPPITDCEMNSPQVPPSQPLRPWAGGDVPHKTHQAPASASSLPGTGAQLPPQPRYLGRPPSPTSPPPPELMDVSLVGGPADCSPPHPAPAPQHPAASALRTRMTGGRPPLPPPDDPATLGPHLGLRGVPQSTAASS
row,Structure (SMILES),inhibition
1,CC(C)c1ccc(Nc2nccc(-c3cnn4ncccc34)n2)cc1,43.4%
2,NS(=O)(=O)c1ccc(NC=C2C(=O)Nc3ccc4ncsc4c32)cc1,20.4%
3,COC(=O)c1cncc(/C=C/c2c(C)cc(O)cc2C)c1,0.83%
4,Nc1nccc(C#Cc2cncnc2Nc2ccc(OCc3cccc(F)c3)c(Cl)c2)n1,1.71%
5,Oc1cccc(-c2nc(-c3ccccc3)[nH]c2-c2ccncc2)c1,1.25%
6,Cc1ccc2c(-c3ccnc(Nc4ccc5c(c4)OCCO5)n3)c(-c3ccc(C(F)(F)F)cc3)nn2n1,-0.58%
7,Nc1nccc(-c2c(-c3ccc(F)cc3)nn3cc(C(F)(F)F)ccc23)n1,-1.44%
8,CCOc1nccc2c1nc(-c1nonc1N)n2CC,0.32%
9,CCCN1CCCC(c2ccc(Nc3nc(Nc4cc(F)ccc4C(N)=O)c4cc[nH]c4n3)c(OC)c2)C1 (stereo unspecified),72%
10,COc1cc(/C=N/Nc2ncnc3c2cnn3C(C)C)ccc1O,0.35%
11,Cc1ccc(O)cc1Nc1ccnc2ccc(S(C)(=O)=O)cc12,0.55%
12,COc1cc(Nc2nccc(-c3cnn4ncccc34)n2)cc(OC)c1,87.4%
13,CN(C)C(=O)O[C@H]1CN[C@H](C#Cc2cc3ncnc(Nc4ccc(OCc5cccc(F)c5)c(Cl)c4)c3s2)C1,0.21%
14,c1ccc(Nc2ncc(-c3ccccc3)o2)cc1,-0.02%
15,NC(=O)c1cccc(Nc2nccc(Nc3cccc(F)c3)n2)c1,0.64%
16,Cc1cc(-c2ccccn2)cc(C)c1/C=C/c1cncc(-c2nn[nH]n2)c1,2.58%
17,CCn1c(-c2nonc2N)nc2ccc(F)cc21,-0.23%

row,Structure (SMILES),inhibition
1,CN(C)c1cc2c(Nc3ccc4c(cnn4Cc4ccccc4)c3)ncnc2cn1,1.02%
2,COC(=O)c1ccc2c(c1)C(=Cc1cc(Br)c(O)c(Br)c1)C(=O)N2,9.22%
3,Cc1ccc(NC(=O)CC2CC2)cc1-c1ccc(C(=O)NCC2CC2)cc1,0.61%
4,CN(C)C(=O)O[C@@H]1CN[C@@H](C#Cc2cc3ncnc(Nc4ccc(OCc5cccc(F)c5)c(Cl)c4)c3s2)C1,0.23%
5,O=C(Nc1ccc(Oc2ccc3[nH]c(NC(=O)c4ccco4)nc3c2)cc1)Nc1cc(C(F)(F)F)ccc1F,-3.67%
6,c1ccc(Cc2nc3ccc(Nc4ncnc5ccccc45)cc3[nH]2)cc1,5.37%
7,CCS(=O)(=O)c1ccc(OC)c(Nc2nccc(N(C)c3ccc4c(C)n[nH]c4c3)n2)c1,-0.67%
8,COc1cccc(-n2ncc3c(N/N=C/c4ccc(C)cc4)ncnc32)c1,3.97%
9,NS(=O)(=O)c1cccc(Nc2cc(-c3ccc(F)cc3)n[nH]2)c1,-1.06%
10,COc1cc2ncn(-c3cc(OCc4ccccc4S(C)(=O)=O)c(C#N)s3)c2cc1OC,2.5%
11,Cc1ccc(Nc2ccnc(Nc3cccc(C(N)=O)c3)n2)cc1O,-1.03%
12,NS(=O)(=O)c1ccc(-c2cc3ccncc3cc2OCc2ccccc2)cc1,0.97%
13,COc1cc2ncnc(Nc3ccc(C)c(O)c3)c2cc1OC,0.95%
14,NS(=O)(=O)c1ccc(Nc2cc(-c3cccc(O)c3)n[nH]2)cc1,0.5%
15,NS(=O)(=O)c1cccc(-c2cc3ccncc3cc2OCc2ccccc2)c1,0.3%
16,CC(C)c1ccc2c(c1)NC(=O)/C2=N/Nc1ccc(S(N)(=O)=O)cc1,3.56%

# Molecular target: Dual specificity tyrosine-phosphorylation-regulated kinase 1B (Homo sapiens) (UniProt Q9Y463)
# Conditions: at 1 µM
row,Structure (SMILES),inhibition
1,CC(C)c1ccc(Nc2nccc(-c3cnn4ncccc34)n2)cc1,82.1%
2,NS(=O)(=O)c1ccc(NC=C2C(=O)Nc3ccc4ncsc4c32)cc1,57.6%
3,COC(=O)c1cncc(/C=C/c2c(C)cc(O)cc2C)c1,4.47%
4,Nc1nccc(C#Cc2cncnc2Nc2ccc(OCc3cccc(F)c3)c(Cl)c2)n1,4.87%
5,Oc1cccc(-c2nc(-c3ccccc3)[nH]c2-c2ccncc2)c1,7.99%
6,Cc1ccc2c(-c3ccnc(Nc4ccc5c(c4)OCCO5)n3)c(-c3ccc(C(F)(F)F)cc3)nn2n1,1.39%
7,Nc1nccc(-c2c(-c3ccc(F)cc3)nn3cc(C(F)(F)F)ccc23)n1,0.98%
8,CCOc1nccc2c1nc(-c1nonc1N)n2CC,2.83%
9,CCCN1CCCC(c2ccc(Nc3nc(Nc4cc(F)ccc4C(N)=O)c4cc[nH]c4n3)c(OC)c2)C1 (stereo unspecified),82.4%
10,COc1cc(/C=N/Nc2ncnc3c2cnn3C(C)C)ccc1O,7.69%
11,Cc1ccc(O)cc1Nc1ccnc2ccc(S(C)(=O)=O)cc12,2.94%
12,COc1cc(Nc2nccc(-c3cnn4ncccc34)n2)cc(OC)c1,92.4%
13,CN(C)C(=O)O[C@H]1CN[C@H](C#Cc2cc3ncnc(Nc4ccc(OCc5cccc(F)c5)c(Cl)c4)c3s2)C1,0.78%
14,c1ccc(Nc2ncc(-c3ccccc3)o2)cc1,1.13%
15,NC(=O)c1cccc(Nc2nccc(Nc3cccc(F)c3)n2)c1,-0.2%
16,Cc1cc(-c2ccccn2)cc(C)c1/C=C/c1cncc(-c2nn[nH]n2)c1,4.24%
17,CCn1c(-c2nonc2N)nc2ccc(F)cc21,1.12%

row,Structure (SMILES),inhibition
1,CN(C)c1cc2c(Nc3ccc4c(cnn4Cc4ccccc4)c3)ncnc2cn1,3.5%
2,COC(=O)c1ccc2c(c1)C(=Cc1cc(Br)c(O)c(Br)c1)C(=O)N2,53.5%
3,Cc1ccc(NC(=O)CC2CC2)cc1-c1ccc(C(=O)NCC2CC2)cc1,1.49%
4,CN(C)C(=O)O[C@@H]1CN[C@@H](C#Cc2cc3ncnc(Nc4ccc(OCc5cccc(F)c5)c(Cl)c4)c3s2)C1,1.08%
5,O=C(Nc1ccc(Oc2ccc3[nH]c(NC(=O)c4ccco4)nc3c2)cc1)Nc1cc(C(F)(F)F)ccc1F,-1.57%
6,c1ccc(Cc2nc3ccc(Nc4ncnc5ccccc45)cc3[nH]2)cc1,8.13%
7,CCS(=O)(=O)c1ccc(OC)c(Nc2nccc(N(C)c3ccc4c(C)n[nH]c4c3)n2)c1,-0.22%
8,COc1cccc(-n2ncc3c(N/N=C/c4ccc(C)cc4)ncnc32)c1,11.3%
9,NS(=O)(=O)c1cccc(Nc2cc(-c3ccc(F)cc3)n[nH]2)c1,2.79%
10,COc1cc2ncn(-c3cc(OCc4ccccc4S(C)(=O)=O)c(C#N)s3)c2cc1OC,13.9%
11,Cc1ccc(Nc2ccnc(Nc3cccc(C(N)=O)c3)n2)cc1O,11.8%
12,NS(=O)(=O)c1ccc(-c2cc3ccncc3cc2OCc2ccccc2)cc1,2.12%
13,COc1cc2ncnc(Nc3ccc(C)c(O)c3)c2cc1OC,4.18%
14,NS(=O)(=O)c1ccc(Nc2cc(-c3cccc(O)c3)n[nH]2)cc1,2.4%
15,NS(=O)(=O)c1cccc(-c2cc3ccncc3cc2OCc2ccccc2)c1,2.52%
16,CC(C)c1ccc2c(c1)NC(=O)/C2=N/Nc1ccc(S(N)(=O)=O)cc1,4.99%
